Consider 14 compounds from the supplement of paper PMC13380429.

The assay relates to Vero E6 infected with SARS-CoV-2. Briefly: SARS-CoV-2 infection rate relative to infected DMSO; higher = more infection, active = 60 or less. To be noted: 24 h.
`O=C1NC(=O)[C@@H](c2cn3c4c(cccc24)CCC3)[C@@H]1c1c[nH]c2ccccc12` [tivantinib] (10 µM): the SARS-CoV-2 infection rate was 107% (inactive).

For `CN[C@@H](C)C(=O)N[C@H](C(=O)N1CCC[C@H]1c1nc(C(=O)c2ccc(F)cc2)cs1)C1CCCCC1` (10 µM), the SARS-CoV-2 infection rate is 87% (inactive).

On to `N[C@H](Cc1ccccc1)C(=O)O` [D-phenylalanine] (10 µM), for which the SARS-CoV-2 infection rate is 104% (inactive). As for `COc1ccc(C(=O)c2ccccc2)c(O)c1` [oxybenzone] (10 µM), the figure is 102% (inactive).

In the case of `CN1CCN(C(=O)C2C(C(=O)O)[C@H]3CC[C@@H]2O3)CC1` (some centres undefined) (10 µM), the SARS-CoV-2 infection rate is 110% (inactive). For the compound `Cc1cnc(CNC(=O)c2c(=O)c3ccc(N4CCCN(C)CC4)nc3n3c2sc2ccccc23)cn1` (0.833333 µM), the SARS-CoV-2 infection rate was 109% (inactive). `CN1CCN(C(=O)c2cc3cc(Cl)ccc3[nH]2)CC1` (10 µM): the SARS-CoV-2 infection rate was 111% (inactive). As for `COc1ccccc1C(=O)Nc1cccc(NC(=O)c2cccc(C)c2)c1` (10 µM), the SARS-CoV-2 infection rate is 96.5% (inactive). As for `CCN(C)C(=O)Oc1cccc([C@H](C)N(C)C)c1` [rivastigmine] (10 µM), the figure is 101% (inactive); as for `CCCCn1c(-c2ccccc2)nc(-c2ccccc2)c1CN(Cc1ccc2c(c1)OCO2)Cc1ccc2c(c1)OCO2` (10 µM), 99.5% (inactive). As for `C#C[C@]1(O)CC[C@H]2[C@@H]3CCC4=CC(=O)CC[C@]4(C)[C@H]3CC[C@@]21C` [ethisterone] (10 µM), the figure is 107% (inactive). On to `CC[C@H](CO)Nc1nc(Nc2cccc(-c3ccccn3)c2)c2ncn(C(C)C)c2n1` (10 µM), for which the SARS-CoV-2 infection rate was 116% (inactive). As for `CC1(C)O[C@@H]2C[C@H]3[C@@H]4CCC5=CC(=O)C=C[C@]5(C)[C@H]4[C@@H](O)C[C@]3(C)[C@]2(C(=O)CO)O1` [desonide] (10 µM), the figure is 107% (inactive); as for `COc1cc2ncnc(Nc3ccc(F)c(Cl)c3)c2cc1NC(=O)/C=C/CN1CCCCC1` [dacomitinib] (0.833333 µM), 103% (inactive).
